Source: PubChem (several laboratories)
VLA-4 inh: inhibition in human VLA-4 binding assay, primary screen, VLA-4 allosteric modulator project, MLPCN library, flow cytometry, VLA-4 expressing cells; inhibition, % (about 7 µM as worked out from the volumes in the protocol); hit rate 0.2% among 330,000; Integrin alpha-4 (Homo sapiens), P13612; ligand binding flow cytometry; in the data active = inhibition above about 50%
AHR activator: AHR activators, primary screen, cell-based, luminescence, luciferase reporter, human. AID 2796, 2010. AHR-responsive luciferase reporter cells. activation, % at 5 µM. hit rate 2.5% among 320,000; in the data active = activation above about 47%
A1 inh: caspase 3/7 activation in MEF A1-2A-BIM cells, primary screen, A1 inhibitor project, cell-based, luminescence, HTS. AID 2462, 2010. caspase activation, % (concentration not given with the values). hit rate 0.066% among 330,000. Caspase-Glo 3/7 luminescence, 3 h; percent of clofoctol response, vehicle zero;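 active = over half of replicate activation scores above 10%, or exactly half above 10 with the replicate mean above 10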
SUMO Mot1 rescue: yeast Mot1-301 growth rescue at high temperature, primary screen, SUMOylation pathway inhibitor project, S. cerevisiae, ATP luminescence, 38.5C | S. cerevisiae Mot1-301 growth rescue; percent above DMSO median, 100 means doubled | growth rescue, % at 18.8 µM | hit rate 1% among 320,000 | AID 2716, 2010;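 active = every valid replicate shows activation above 250% relative to neutral control wells; inactive = the rest, any valid replicate at or below 250%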
Efflux pump mplx: inhibitors of Candida efflux pumps in yeast, primary screen, S. cerevisiae, Nile Red, multiplex | S. cerevisiae Candida pump triplex | inhibition, % at 10 µM | hit rate 0.44% among 330,000 | AID 485275, 2010;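 active = plate passing quality check with inhibition over a set limit, or well fluorescence over plate mean plus 4 SD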;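 also: Nile Red retained in pooled yeast measured as flow cytometry median fluorescence; higher means more Nile Red kept so more efflux inhibition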
ALR H2O2 inh: inhibitors of human ALR sulfhydryl oxidase, primary screen, biochemical, H2O2 detection, HRP-luminol luminescence, single point. purified ALR, DTT oxidation. inhibition, % (test concentration not listed). hit rate 3.8% among 290,000. AID 485317, 2010;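 active = mean replicate inhibition above about 79%, with every replicate also reaching it, limit read from the data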
Target sequence (P55789 whole entry, looked up): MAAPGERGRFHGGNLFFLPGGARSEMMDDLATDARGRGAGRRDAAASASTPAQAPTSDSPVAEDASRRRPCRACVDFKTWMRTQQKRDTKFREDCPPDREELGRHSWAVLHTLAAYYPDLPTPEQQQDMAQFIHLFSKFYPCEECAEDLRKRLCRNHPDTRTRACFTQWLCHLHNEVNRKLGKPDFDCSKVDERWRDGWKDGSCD
Yeast Mot1 SUMO: growth restoration of Mot1-301 yeast on galactose, dose response, SUMO pathway inhibitor project, whole organism, S. cerevisiae, ATP luminescence, cherry-picked samples. shares compounds with SUMO Mot1 rescue. 2,300 tested, under 10 active. S. cerevisiae Mot1-301 galactose growth, 24 h; -100 = growth of slx-deleted rescue strain. growth activity, percent, % at 42 µM;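 active = Signal drops as the depositor expects, and the fitted half-maximal dose is no more than ten times the top valid tested dose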;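 also: more negative values mean stronger growth rescue toward the control strain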
Large screens that a line does not name were inactive (follow-up assays come after a bar, where shown). Shown are actives, neighbours in structure and some others; about 7.2% of the full set was active somewhere.

Cc1ccc2nc(N/N=C/c3ccccc3F)nc(-c3ccccc3)c2c1	SUMO Mot1 rescue 473.2 (no result: ALR H2O2 inh) | Yeast Mot1 SUMO inactive
Cc1ccccc1Cn1cc(NC(=O)c2cc3nc(-c4ccco4)cc(C(F)(F)F)n3n2)cn1	SUMO Mot1 rescue 360.0 | Yeast Mot1 SUMO inactive
c1ccc2c(c1)ncn2-c1ccc(-c2ccnc3ncnn23)cc1	none (no result: ALR H2O2 inh)
COc1ccc(OC)c(CCNC(=O)CS(=O)(=O)Cc2nc(-c3ccccc3Cl)oc2C)c1	none
CCOc1ccc(C(=O)Nc2ccc(CN3CCOCC3)cc2)cc1Br	SUMO Mot1 rescue 364.9 (no result: AHR activator) | Yeast Mot1 SUMO inactive
CNC(=O)c1ccccc1S(=O)c1ccccc1COC(C)=O (stereo not given)	SUMO Mot1 rescue 384 | Yeast Mot1 SUMO inactive
CC(=O)N1c2ccccc2[C@@H](C)[C@@H]1C	none
Cc1ccc(C(C)C)cc1S(=O)(=O)NCc1ccccn1	none
CCOC(=O)N1CCN(S(=O)(=O)c2ccc(Br)s2)CC1	SUMO Mot1 rescue 365.0 | Yeast Mot1 SUMO inactive
O=c1c2ccccc2nc2n1CCS2	none
COC(=O)N/N=C/c1ccc(-c2ccc(Cl)cc2Cl)o1	SUMO Mot1 rescue 454.5 | Yeast Mot1 SUMO inactive
CC(=O)Nc1ccc(NC(=O)CSc2nnc(NC(=O)c3ccc(Br)o3)s2)cc1	none
O=C(COc1ccccc1F)Nc1ccc2c(c1)OCCO2	none
O=C(Nc1ccccc1)N1CCN(CCc2ccccc2)CC1	SUMO Mot1 rescue 392 | Yeast Mot1 SUMO inactive
CC1CC(c2ccccc2)NS(=O)(=O)O1 (stereo not given)	SUMO Mot1 rescue 518 | Yeast Mot1 SUMO inactive
CCSc1nc2sc3c(c2c(=O)n1-c1ccccc1C)CCN(C)C3	none
Nc1nc(SCc2nc3scc(-c4cccs4)c3c(=O)[nH]2)n[nH]1	SUMO Mot1 rescue active | Yeast Mot1 SUMO inactive
COc1ccc(/C=C2\Cc3ccccc3C2=O)cc1OC	none (no result: AHR activator)
C=CCn1c(=O)c2ccccc2n2c(SCC(C)=O)nnc12	none
Cc1cc(C)c(-c2cc(NC(=O)COC(=O)c3ccc(CO)cc3)n(-c3ccccc3)n2)cc1C	none (no result: ALR H2O2 inh)
COc1ccccc1CC(=O)O/N=C(\N)c1ccccn1	none
CC(C)c1ccc(/C=N/NC(=O)c2nnn(-c3nonc3N)c2CN(C)C2CCCCC2)cc1	none
CCN(CC(=O)Nc1ccc(NC(C)=O)cc1)C(=O)c1cccnc1Sc1ccc(C)c(C)c1	none
O=C(CN(c1ccccc1)S(=O)(=O)c1ccccc1[N+](=O)[O-])Nc1cccnc1	none
Cc1ccc(NC(=O)CN2C(=O)COc3ccc(S(=O)(=O)N4CCOCC4)cc32)cc1F	SUMO Mot1 rescue 500 (no result: ALR H2O2 inh) | Yeast Mot1 SUMO inactive
CCCCOc1ccc(C(O)C(CN2CCOCC2)c2ccccc2)cc1 (stereo not given)	SUMO Mot1 rescue 786.7 (no result: ALR H2O2 inh) | Yeast Mot1 SUMO inactive
O=C(O)c1ccc(COc2c(F)c(F)cc(F)c2F)cc1	SUMO Mot1 rescue active | Yeast Mot1 SUMO inactive
Cc1ccc(CSc2nn3c(=O)c(C)nnc3s2)cc1	none
Oc1c(Br)cc(Br)cc1C=Nc1ccc2[nH]ncc2c1	SUMO Mot1 rescue 359.7 | Yeast Mot1 SUMO inactive
Cc1cccc(C)c1NS(=O)(=O)c1ccc(OCCNS(C)(=O)=O)cc1	SUMO Mot1 rescue 654.6 | Yeast Mot1 SUMO inactive
COc1ccc(S(=O)(=O)NC2(C(F)(F)F)NC(=O)N(CCc3ccccc3)C2=O)cc1 (stereo not given)	none
CCCC(=O)NCc1ccc2c(c1)cc(C)n2C	none
Nc1ccc(C2(c3ccc(N)cc3)OC(=O)c3ccccc32)cc1	SUMO Mot1 rescue 497.4 | Yeast Mot1 SUMO inactive
O=C(NCC1CCN(Cc2ccccc2Cl)CC1)Nc1ccccc1F	SUMO Mot1 rescue 606 | Yeast Mot1 SUMO inactive
CCOC(=O)C1CCCN(C2CC(=O)N(c3ccccc3)C2=O)C1 (stereo not given)	none (no result: ALR H2O2 inh)
CSc1nc(=S)n(-c2cc(C)ccc2C)c(C)c1C(C)=O	none
CCCCN(C/C=C/c1ccccc1OC)Cc1ccccc1	SUMO Mot1 rescue 529 | Yeast Mot1 SUMO inactive
Cc1cc(/C=N/NC(=O)c2ccsc2)c(C)n1-c1cnccn1	AHR activator 77.5, SUMO Mot1 rescue 555.2 | Yeast Mot1 SUMO inactive
CCOc1ccc(Br)cc1CNCCN1CCOCC1	SUMO Mot1 rescue 399.1 | Yeast Mot1 SUMO inactive
O=C(Nc1ccccc1Sc1ccccc1)C1CCCO1 (stereo not given)	none
N#Cc1cc2c(nc1SCc1cccnc1)CCC2	SUMO Mot1 rescue active | Yeast Mot1 SUMO inactive
CCOc1ccc(NC(=O)CN(C)C(=O)CC2CCCC2)cc1OCC	none
O=C(NNS(=O)(=O)c1ccc(F)cc1)c1ccccc1	none
CSc1nncc(/C(C)=N\Nc2cccc(C)c2)n1	SUMO Mot1 rescue 365.8 | Yeast Mot1 SUMO inactive
CCOc1ccc(-c2nc(C#N)c(N3CCOCC3)o2)cc1	SUMO Mot1 rescue 417.3 | Yeast Mot1 SUMO inactive
CC(=O)n1cc([C@H]2C=C(C(=O)N3CCN(Cc4ccccc4)CC3)O[C@@H](OCc3ccc(CO)cc3)C2)c2ccccc21	none (no result: ALR H2O2 inh)
CCCc1nnc(NC(=O)c2cn(CC)c3cc(N4CCN(C)CC4)c(F)cc3c2=O)s1	SUMO Mot1 rescue 644.0 | Yeast Mot1 SUMO inactive
O=C(C[n+]1ccccc1)N/N=C/c1cc(Br)cc(Br)c1O	none
O=C(COc1cccc2cccnc12)N1CCc2ccccc21	SUMO Mot1 rescue 561 (no result: ALR H2O2 inh) | Yeast Mot1 SUMO inactive
COc1ccc([N+](=O)[O-])cc1NC(=O)C1CCCN1S(=O)(=O)c1cccs1 (stereo not given)	SUMO Mot1 rescue 418.3 | Yeast Mot1 SUMO inactive
COc1ccc(-c2oc3ccc(-c4cc(OC)c(OC)c(OC)c4)cc3c2C(=O)c2ccc(OC)nc2)cc1	SUMO Mot1 rescue 812.8 | Yeast Mot1 SUMO inactive
O=C(O)c1cccc(Nc2nc3ccccc3nc2NS(=O)(=O)c2ccccc2)c1	none
C=CCn1c(CCC)nc2ccccc21	SUMO Mot1 rescue 634 (no result: ALR H2O2 inh) | Yeast Mot1 SUMO inactive
COc1ccc2c(CC(=O)Nc3ccc(OC)c(NS(=O)(=O)c4ccc(F)cc4)c3)coc2c1	SUMO Mot1 rescue 560 (no result: ALR H2O2 inh) | Yeast Mot1 SUMO inactive
